Among the test systems are SR leukemia; RPMI-8226 leukemia; OVCAR-8 ovarian; OVCAR-5 ovarian; OVCAR-4 ovarian; SK-OV-3 ovarian; IGROV1 ovarian; OVCAR-3 ovarian; HS 578T breast; NCI/ADR-RES ovarian; T-47D breast; BT-549 breast; MDA-MB-435 melanoma; SW-620 colon; MCF7 breast; HCT-116 colon; HCC-2998 colon; KM12 colon.
Assay in all cases: NCI-60 one-dose screen, 48 h (100 = growth as untreated, 0 = no growth, -100 = all killed)
What all share (conditions): 10 µM unless noted

Structures are written as SMILES. The panel holds about 83,000 compounds, 20% with a hit somewhere; the sample as a whole holds those more often.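 For each line, cells grew in 96-well plates with the test compound present at a single concentration for 48 hours.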 Values without a mark were called inactive. Activity calls are given as the source filed them. How the source made its calls: active means growth percent below 10; inactive means the rest.

With `CC(=O)Cc1nsc(NC(=O)c2ccoc2COc2ccccc2)n1`, the growth with SR leukemia is 104%; with RPMI-8226 leukemia it was 88.6%; with OVCAR-8 ovarian, 103%; in the experiment on OVCAR-5 ovarian, 94.1%; in the experiment on OVCAR-4 ovarian it was 103%; with SK-OV-3 ovarian it was 111%. The growth in the experiment on IGROV1 ovarian was 95.9%; in the experiment with OVCAR-3 ovarian, 111%; with HS 578T breast, 107%; with NCI/ADR-RES ovarian, 99.1%; in the experiment on T-47D breast it was 105%; in the experiment on BT-549 breast, 94%. Besides, the growth with MDA-MB-435 melanoma was 107%; in the experiment with SW-620 colon, 105%; in the experiment with MCF7 breast, 98.2%; in the experiment with HCT-116 colon, 98%; in the experiment with HCC-2998 colon, 103%; in the experiment with KM12 colon it was 100%.
For the molecule `Cc1nnc2nc(N)[nH]n2c1=O`, the growth with SR leukemia is 78.9%; in the experiment with RPMI-8226 leukemia, 106%; in the experiment on OVCAR-8 ovarian, 98.8%; with OVCAR-5 ovarian, 117%; with OVCAR-4 ovarian, 99.4%; in the experiment on SK-OV-3 ovarian, 112%. In addition, the growth in the experiment on IGROV1 ovarian is 103%; in the experiment with OVCAR-3 ovarian, 104%; in the experiment with HS 578T breast it was 112%; in the experiment with NCI/ADR-RES ovarian it was 99.7%; with T-47D breast it was 96.1%; with BT-549 breast, 99.6%. The growth is 113% in the experiment on MDA-MB-435 melanoma; 107% with SW-620 colon; 97.9% in the experiment with MCF7 breast; 101% with HCT-116 colon; 102% with HCC-2998 colon; 96% with KM12 colon.
In the case of `N=c1c(S(=O)(=O)c2ccccc2)cc2c(=O)n3ccccc3nc2n1C1CCCC1`, the growth was 82.4% in the experiment with SR leukemia; 92.9% in the experiment with RPMI-8226 leukemia; 88.3% with OVCAR-8 ovarian; 103% in the experiment with OVCAR-5 ovarian; 95.5% with OVCAR-4 ovarian; 104% in the experiment on SK-OV-3 ovarian. Further, the growth in the experiment with IGROV1 ovarian is 97%; in the experiment with OVCAR-3 ovarian it was 93.9%; in the experiment with HS 578T breast, 95.6%; in the experiment on NCI/ADR-RES ovarian it was 87.4%; with T-47D breast, 79.8%; in the experiment with BT-549 breast, 89.3%. Besides, the growth in the experiment on MDA-MB-435 melanoma was 108%; with SW-620 colon it was 99.3%; with MCF7 breast it was 93.8%; in the experiment with HCT-116 colon it was 91.5%; with HCC-2998 colon, 103%; in the experiment with KM12 colon it was 98.5%.
As for `Cc1cccc(C)c1NC(=O)CSC(=S)N1CCN(CCOCCO)CC1`, the growth is 102% in the experiment on SR leukemia; 108% in the experiment on RPMI-8226 leukemia; 106% in the experiment with OVCAR-8 ovarian; 96.9% in the experiment with OVCAR-5 ovarian; 102% in the experiment on OVCAR-4 ovarian; 110% in the experiment on SK-OV-3 ovarian. The growth with IGROV1 ovarian is 96.5%; in the experiment on OVCAR-3 ovarian, 102%; in the experiment on HS 578T breast, 104%; with NCI/ADR-RES ovarian, 99.5%; in the experiment with T-47D breast, 103%; in the experiment on BT-549 breast it was 102%. The growth in the experiment on MDA-MB-435 melanoma is 108%; in the experiment on SW-620 colon, 104%; in the experiment on MCF7 breast it was 98.1%; in the experiment with HCT-116 colon it was 108%; in the experiment with HCC-2998 colon, 97.6%; in the experiment with KM12 colon it was 98.5%.
On to `CC(=O)c1c(C)[nH]c(-c2nc3ccc(N4CCN(C)CC4)cc3[nH]2)c1-c1ccc(N(C)C)cc1`, for which the growth is 33% with SR leukemia; 0.258% (active) with RPMI-8226 leukemia; 43.7% in the experiment on OVCAR-8 ovarian; 41.6% with OVCAR-5 ovarian; 37.2% in the experiment on OVCAR-4 ovarian; 12.6% with SK-OV-3 ovarian. Also, the growth in the experiment on IGROV1 ovarian was 15.6%; with OVCAR-3 ovarian, 34.6%; with HS 578T breast it was 21.1%; in the experiment on NCI/ADR-RES ovarian, 34.2%; in the experiment with T-47D breast, 23.8%; in the experiment on BT-549 breast, 51.6%. Besides, the growth in the experiment with MDA-MB-435 melanoma was 27.1%; with SW-620 colon, 56.8%; in the experiment on MCF7 breast it was 8.22% (active); in the experiment on HCT-116 colon, 23.2%; in the experiment with HCC-2998 colon it was 30.3%; with KM12 colon it was 37.2%.
As to `COc1cc(/C=C/c2cc(/C=C/c3ccc(O)c(OC)c3)n(-c3ccc(Cl)cc3)c(=O)n2)ccc1O`, the growth in the experiment on SR leukemia is 36.4%; in the experiment with RPMI-8226 leukemia, 64.5%; with OVCAR-8 ovarian it was 107%; with OVCAR-5 ovarian it was 103%; with OVCAR-4 ovarian it was 78.3%; in the experiment with SK-OV-3 ovarian, 89.7%. Further, the growth in the experiment on IGROV1 ovarian is 8.57% (active); with OVCAR-3 ovarian, 83.8%; with HS 578T breast, 87.4%; in the experiment with NCI/ADR-RES ovarian it was 96.5%; with T-47D breast, 86%; in the experiment with BT-549 breast, 66.9%. Moreover, the growth in the experiment with MDA-MB-435 melanoma is 74.9%; with SW-620 colon, 85.6%; with MCF7 breast, 47.6%; in the experiment with HCT-116 colon, 50.6%; with HCC-2998 colon, 104%; in the experiment with KM12 colon, 77%.
For the molecule `Fc1ccc2c(c1)c(-c1nc(-c3c[nH]c4ncccc34)cs1)cn2CCCN1CCCCC1`, the growth is -34.7% (active) in the experiment on SR leukemia; -21.1% (active) with RPMI-8226 leukemia; 76.9% in the experiment with OVCAR-8 ovarian; 88.3% with OVCAR-5 ovarian; 70.6% with OVCAR-4 ovarian; 94.4% in the experiment on SK-OV-3 ovarian. The growth in the experiment with IGROV1 ovarian was 45.7%; in the experiment with OVCAR-3 ovarian it was 61.7%; with HS 578T breast, 75.1%; in the experiment with NCI/ADR-RES ovarian, 74.1%; with T-47D breast it was 67.5%; with BT-549 breast, 88.8%. Besides, the growth in the experiment with MDA-MB-435 melanoma was -20% (active); in the experiment on SW-620 colon it was -34.9% (active); in the experiment on MCF7 breast, 21.6%; in the experiment with HCT-116 colon, 45.3%; in the experiment on HCC-2998 colon, 98.8%; in the experiment on KM12 colon, 68.3%.
In the case of `CCN1CCN(C(=O)[C@]23CCC(C)(C)C[C@@H]2C2=CC[C@@H]4[C@@]5(C)C/C(=C/c6cccnc6)C(=O)C(C)(C)[C@@H]5CC[C@@]4(C)[C@]2(C)CC3)CC1`, the growth with SR leukemia was 4.78% (active); with RPMI-8226 leukemia, 5.88% (active); in the experiment on OVCAR-8 ovarian, 27.1%; in the experiment on OVCAR-5 ovarian, 83.8%; with OVCAR-4 ovarian, 7.28% (active); in the experiment with SK-OV-3 ovarian it was 56%. In addition, the growth in the experiment with IGROV1 ovarian was 51.6%; in the experiment on OVCAR-3 ovarian it was 28.6%; with HS 578T breast, 54.6%; in the experiment on NCI/ADR-RES ovarian it was 8.32% (active); with T-47D breast, 20.1%; with BT-549 breast, 25.7%. Also, the growth was 34.9% with MDA-MB-435 melanoma; 27.6% in the experiment with SW-620 colon; 5.68% (active) in the experiment with MCF7 breast; 13.3% in the experiment with HCT-116 colon; 18.9% in the experiment on HCC-2998 colon; 33.8% with KM12 colon.
`COc1ccccc1-n1cnc(N)c1C(=O)c1cc(OC)c(OC)c(OC)c1`: the growth with SR leukemia is 30.2%; in the experiment on RPMI-8226 leukemia, 30.9%; in the experiment on OVCAR-8 ovarian, 61.8%; with OVCAR-5 ovarian, 79.1%; in the experiment with OVCAR-4 ovarian, 65.9%; in the experiment with SK-OV-3 ovarian, 48.2%. Besides, the growth is 45.5% with IGROV1 ovarian; -21.3% (active) in the experiment with OVCAR-3 ovarian; -12.8% (active) with HS 578T breast; 55.1% in the experiment with NCI/ADR-RES ovarian; 49.8% in the experiment on T-47D breast; 47.1% in the experiment with BT-549 breast. For the same molecule, the growth was -15% (active) in the experiment with MDA-MB-435 melanoma; 23.7% with SW-620 colon; 12.4% in the experiment with MCF7 breast; 24.5% in the experiment with HCT-116 colon; 61.7% in the experiment with HCC-2998 colon; 16.1% in the experiment with KM12 colon.
